Our source for the inhibition values is PubChem BioAssay.

The source made the active and inactive calls. The rule behind the calls is not given here.

Sequence of Pantothenate synthetase (Mycobacterium tuberculosis (strain ATCC 25618 / H37Rv)) (P9WIL5 whole entry, looked up): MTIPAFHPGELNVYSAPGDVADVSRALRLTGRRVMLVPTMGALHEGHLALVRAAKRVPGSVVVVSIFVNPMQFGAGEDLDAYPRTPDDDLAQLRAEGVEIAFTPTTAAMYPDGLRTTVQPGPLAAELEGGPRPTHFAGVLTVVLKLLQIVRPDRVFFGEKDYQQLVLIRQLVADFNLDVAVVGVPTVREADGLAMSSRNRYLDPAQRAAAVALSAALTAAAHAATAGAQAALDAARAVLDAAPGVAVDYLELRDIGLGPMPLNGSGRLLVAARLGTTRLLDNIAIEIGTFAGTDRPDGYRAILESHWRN

This assay addresses Pantothenate synthetase (Mycobacterium tuberculosis (strain ATCC 25618 / H37Rv)) (UniProt P9WIL5). Kind of assay: Coupled enzyme confirmation of inhibitors against recombinant Mtb PanC (AID 375).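 Note: 0% = full reaction with vehicle and 100% = no enzyme background.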 As to conditions: coupled enzyme assay; at 10 µM, stronger effect = higher value.
As a reminder, the inhibition is the percentage by which the read-out fell short of the control. As for `c1ccc2c(-c3nc(C4CCCCC4)no3)cc(-c3ccncc3)nc2c1`, the inhibition is 1% (inactive).
The figure for `COc1ccc(CNC(=O)c2cc(-c3ccc(OC)c(OC)c3)on2)cc1` is 3% (inactive); for `CCOC(=O)C1=C(C)OC(N)=C(C#N)C1c1ccoc1` (stereo not given) it is 0% (inactive); for `COc1ccc(OC)c(S(=O)(=O)Nc2ccc(C(N)=O)cc2)c1` it is 0% (inactive).
On to `CCOC(=O)CSc1nc2cc(C(=O)NCc3ccco3)ccc2c(=O)n1C1CCCCC1`, for which the inhibition is 0% (inactive).
For the compound `O=C(O)Cc1ccccc1C(=O)O`, the inhibition is 0% (inactive).
Consider `CC(C)(C)c1ccc(-c2nnc(SCCC#N)n2C2CCCC2)cc1`, for which the inhibition is 0% (inactive).
The figure for `CC(=O)NC1CC2CCCC(C1)N2CC(=O)Nc1ccccc1` (stereo not given) is 3% (inactive); for `S=C(N=Nc1ccccc1)NNc1ccccc1` it is 0% (inactive).
`CN(c1ccc(OCc2nnc(-c3ccccc3)o2)cc1)S(=O)(=O)c1ccccc1`: the inhibition is 0% (inactive).
The figure for `Cc1onc(-c2ccccc2)c1C(=O)N1CCN(C(=O)c2ccco2)CC1` is 0% (inactive).
As to `CC1CN(c2ccc(Oc3ccccc3)cc2)c2nc3c(c(=O)n(CC(N)=O)c(=O)n3C)n2C1` (stereo not given), the inhibition is 3% (inactive).
For the compound `Cc1ccc(-n2ncc3c(=O)n(CC(=O)NCc4ccco4)cnc32)cc1`, the inhibition was 0% (inactive).
With `O=C(CSc1nnc(-c2c[nH]c3ccccc23)o1)N(Cc1ccccc1)c1ccc(F)cc1` the figure was 0% (inactive); with `COc1ccc(-c2nc3c(c(=O)n(C)c(=O)n3C)n2CC2CC(c3ccccc3)=NO2)cc1OC` (stereo not given), 1% (inactive); with `CC1=NN(c2ccccc2)C(=O)C1`, 0% (inactive).
With `CCSC1=C(C#N)C(c2cccc(OC)c2)CC(=O)N1` (stereo not given), the inhibition is 6% (inactive).
The figure for `Cc1ccnc(SCCn2c(N3CCN(Cc4ccccc4)CC3)nc3c2c(=O)[nH]c(=O)n3C)n1` is 0% (inactive).
On to `COC(=O)c1ccc(CSc2nc3c(cnn3-c3ccc(C)c(C)c3)c(=O)[nH]2)o1`, for which the inhibition was 3% (inactive).
The figure for `CCC1CCCCN1C(=O)Cn1c(C(=O)OC)cc2sc(Cl)cc21` (stereo not given) is 0% (inactive).
Take `CCNc1nc(N2CCOCC2)nc(N(c2ccccc2)c2ccccc2)n1`: the inhibition is 0% (inactive).
With `Cc1cc(C)nc(NC(=O)c2cnc3sccn3c2=O)n1` the figure was 13% (inactive); with `CC1(C)C(c2ccccc2)=NC(c2ccccc2)N1O` (stereo not given), 3% (inactive); with `CCOC(=O)c1c(C)[nH]c(C(=O)CSc2nc3ccccc3o2)c1C`, 0% (inactive).
For `O=C(Cn1c(=O)[nH]n(-c2ccccc2)c1=O)N1CCCc2ccccc21`, the inhibition is 0% (inactive).
The figure for `O=C(CCCOc1ccccc1)N1CCN(c2ccccn2)CC1` is 3% (inactive).
The figure for `O=C(CSc1ncnc2nc[nH]c12)c1ccc(Cl)cc1` is 1% (inactive).
Turning to `COCCN(C(=O)c1csnn1)C(C(=O)NC1CCCCC1)c1cccs1` (stereo not given), the inhibition is 2% (inactive).
With `O=C1N=C(N2CCOCC2)CS1` the figure was 0% (inactive); with `Cc1ccc(C)c(-n2c(Cc3cc(=O)[nH]c(=O)[nH]3)nnc2SCC(=O)NCc2ccco2)c1`, 0% (inactive); with `O=C(Nc1ccc2nc(-c3cccs3)[nH]c2c1)c1ccco1`, 0% (inactive).
With `COc1ccc(CCN2C(=O)C3C4C=CC(C4)C3C2=O)cc1OC` (stereo not given) the figure was 0% (inactive); with `Cc1cc(C(=O)Nc2ccc(S(=O)(=O)Nc3onc(C)c3C)cc2)cs1`, 4% (inactive).
Consider `O=C(OCC#CCSc1nnc(-c2ccncc2)o1)c1cccs1`, for which the inhibition was 0% (inactive).
As to `CCCNS(=O)(=O)c1ccc(C(=O)NCC2CCCO2)cc1` (stereo not given), the inhibition is 0% (inactive).
`COc1ccc(C(=O)c2coc3ccc(O)c(CN4CCCCC4)c23)cc1`: the inhibition was 0% (inactive).
With `COC(=O)c1c(C(=O)OC)n(CCCN)c2ccc(C)cc12` the figure was 9% (inactive); with `CCCCOc1ccc(CC(=O)NO)cc1`, 9% (inactive); with `COc1ccc(CNC(=O)COC(=O)c2n[nH]c3ccccc23)cc1OC`, 7% (inactive).
The figure for `Cn1c(SCC(=O)Nc2cccc3ccccc23)nc(O)cc1=O` is 0% (inactive).
